Assay results: PubChem BioAssay (NCATS)
Where “and” joins values, the source holds several entries; their conditions need not be identical. Identical values can stand only once. Records with an inconclusive call do not appear. Calls of active or inactive are those of the source. Unless noted, the call rests on the fitted dose curve; in most records, active means well fitted curve in the direction sought with a large enough effect; inconclusive means small, poorly fitted or top-dose-only effect, or another doubt; inactive means no such curve, though single readings can be large; an effect the other way counts as inactive or inconclusive.

Columns and labels:
[1] = target: Cellular tumor antigen p53 (Homo sapiens) (UniProt P04637); experiment: Primary qHTS for small molecule compounds that upregulate eGFP-tagged delta133p53alpha (in N-terminal) cells. (AID 2060322); conditions: NCI-H358 eGFP-delta133p53alpha fluorescence, 24 h; activation: active compounds read high;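 further: series mostly up to about 56 µM; 0% = DMSO vehicle and 100% = reference activator; nearly all actives have a fitted effect of over 75% in size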
Cellular tumor antigen p53 (Homo sapiens), sequence (P04637 whole entry, looked up): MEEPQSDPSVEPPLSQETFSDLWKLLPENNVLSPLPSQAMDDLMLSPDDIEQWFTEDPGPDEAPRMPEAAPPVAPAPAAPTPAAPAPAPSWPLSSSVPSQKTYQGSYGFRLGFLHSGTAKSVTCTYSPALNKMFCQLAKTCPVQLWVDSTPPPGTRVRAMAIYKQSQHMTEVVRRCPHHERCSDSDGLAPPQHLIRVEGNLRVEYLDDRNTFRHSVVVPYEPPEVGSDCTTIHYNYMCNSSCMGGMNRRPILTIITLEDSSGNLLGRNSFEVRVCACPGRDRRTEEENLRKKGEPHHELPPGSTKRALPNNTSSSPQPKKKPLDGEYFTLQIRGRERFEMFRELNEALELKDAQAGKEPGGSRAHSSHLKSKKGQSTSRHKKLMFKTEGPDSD
Procedure, shortened: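 NCI-H358 cells pre-induced 24 h with 10 ng/ml doxycycline to express N-terminal eGFP-delta133p53alpha, then dosed 24 h at 37C without doxycycline; fixed, Hoechst-stained, GFP intensity by laser scanning cytometry, normalized to DMSO (0%) and 57.5 uM 5-azacytidine (100%).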

[2] = target: Aldehyde dehydrogenase, mitochondrial (Homo sapiens) (UniProt P05091); experiment: qHTS for Inhibitors of the Aldehyde Dehydrogenase Family (ALDH2) Validation screens (AID 2061302; active means well fitted inhibition curve with a large enough effect; title and protocol of this record describe different tests;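 further: plate controls were DMSO vehicle for no effect and maximal DPI positive control response for full effect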)
[3] = target: Retinaldehyde dehydrogenase 3 (Homo sapiens) (UniProt P47895); experiment: qHTS for Inhibitors of the Aldehyde Dehydrogenase Family (ALDH1A3) Validation screen (AID 2061312); further: on the % scale 0 is the no-effect control and ±100 the full control effect; nearly all actives have a fitted effect of over 45% in size

CO[C@H]1O[C@@H]2O[C@]3(C)CC[C@@H]4[C@@H](C)CC[C@H]([C@H]1C)[C@]24OO3
inactive: activation [1] -13% | Potency [2] | Potency [3]

O=C(NCCN1CCOCC1)c1ccc(Cl)cc1
inactive: activation [1] -2.82% and -8.35% | Potency [2] | Potency [3]

CC(C)Cn1c(=O)n(C)c(=O)c2[nH]cnc21
inactive: activation [1] -30.3% | Potency [2] | Potency [3]

CCCC(=O)NCCc1c2n(c3ccc(OC)cc13)CCCc1ccccc1-2
inactive: activation [1] -45.5% | Potency [2] | Potency [3]

CC1=C(/C=C/C(C)=C/C=C/C(C)=C/C(=O)Nc2ccc(O)cc2)C(C)(C)CCC1
inactive: activation [1] -39.3% | Potency [2] | Potency [3]

COc1cc(C(O)CO)ccc1O (stereo not drawn)
inactive: activation [1] -14% | Potency [2] | Potency [3]
